Growth data for seven compounds are collected here from PubChem BioAssay (NCI).

Common to all, as to assay: NCI-60 one-dose screen, 48 h (100 = growth as untreated, 0 = no growth, -100 = all killed)
What all share (conditions): 10 µM unless noted

The test system of assay [1] is NCI-H23 lung.
The subject of assay [2] is NCI-H226 lung.
For assay [3], the system named is NCI-H322M lung.
In assay [4] the test system is HOP-62 NSCLC.
Assay [5] deals with NCI-H460 lung.
Assay [6] concerns HOP-92 NSCLC.
The subject of assay [7] is NCI-H522 lung.
Assay [8] has as its system A549/ATCC NSCLC.
For assay [9], the system named is 786-0 renal.
Assay [10] has as its system COLO 205 colon.
Assay [11] deals with DU-145 prostate.
For assay [12], the system named is K-562 leukemia.
For assay [13], the system named is MALME-3M melanoma.
For assay [14], the system named is MDA-MB-231 breast.
The test system of assay [15] is RXF 393 renal.
Assay [16] concerns SF-268 CNS.
The test system of assay [17] is SF-295 CNS.
Assay [18] concerns SF-539 CNS.
Assay [19] concerns UACC-257 melanoma.
In assay [20] the test system is M14 melanoma.

The structures appear in SMILES notation. About 83,000 compounds went through this panel and 20% of them were active in at least one assay; those are over-represented in the sample as a whole.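 In brief: 96-well plates, 48 h treatment, single concentration, percent growth endpoint.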 Unmarked numbers belong to inactive results. Active and inactive are the calls of the source. The calls were made as follows: active = growth percent below 10; inactive = the rest.

For the compound `COc1ccc(CNc2nc3ccccc3c3c(=O)c4ccccc4sc23)cc1OC`, the growth in [1] was 80.9%; in assay [2], 75.6%; in [3], 80.6%; in assay [4], 79.8%; in assay [5], 63.3%; in assay [6], 42.8%. The growth is 77.4% in [7]; 61.6% in assay [8]; 76.8% in assay [9]; 79.4% in assay [10]; 74% in assay [11]; 69.3% in assay [12]. The growth was 66.6% in assay [13]; 61.5% in assay [14]; 61% in [15]; 78.7% in [16]; 68.3% in assay [17]; 81% in assay [18]. For the same compound, the growth in [19] was 88.6%; in assay [20], 86.2%.

For `COC(OC)C1(c2ccccc2)NC(=O)NC1=O` (stereo not given), the growth was 112% in assay [1]; 113% in assay [2]; 108% in [3]; 103% in [4]; 115% in [5]; 104% in assay [6]. For the same compound, the growth in assay [7] is 79.8%; in assay [8], 95.9%; in assay [9], 108%; in [10] it was 119%; in assay [11], 120%; in assay [12], 112%. Moreover, the growth in assay [13] is 112%; in assay [14] it was 112%; in assay [15], 116%; in [16], 119%; in assay [17], 121%; in assay [18], 114%. The growth in [19] is 104%; in assay [20], 108%.

Consider `Nc1nc(-c2cc3c(cc2Cl)NC(=O)/C3=C/c2ccc(Cl)cc2)cs1`, for which the growth was 49.1% in assay [1]; 72.3% in [2]; 59.7% in assay [3]; 63% in assay [4]; 53.1% in [5]; 17.8% in assay [6]. The growth in assay [7] was 17.3%; in [8], 64.5%; in assay [9] it was 43.7%; in assay [10], 61.7%; in assay [11] it was 64.6%; in assay [12], 5.83% (active). Moreover, the growth in [13] is 56.2%; in [14], 2.9% (active); in assay [15], 51.6%; in assay [16], 44.7%; in [17], 60.5%; in [18] it was 62.3%. The growth in [19] is 73.5%; in [20] it was 28.7%.

As to `O=C1COc2ccccc2C(=O)N1CCCCNc1ccccc1`, the growth is 98.9% in assay [1]; 91.7% in assay [2]; 99.5% in assay [3]; 73.5% in assay [4]; 98.7% in assay [5]; 64.8% in assay [6]. Also, the growth was 68.9% in assay [7]; 64.9% in assay [8]; 70.8% in [9]; 101% in assay [10]; 96.3% in [11]; 68.5% in [12]. Further, the growth in assay [13] was 102%; in assay [14] it was 88.8%; in assay [15], 123%; in assay [16] it was 73.2%; in assay [17], 96.3%; in assay [18], 63.2%. The growth in [19] is 105%; in [20] it was 99.1%.

For the compound `CNCCCOc1c(Br)cc(CCNC(=O)/C(Cc2cc(Br)c(OC)c(Br)c2)=N/O)cc1Br`, the growth in assay [1] was -20.9% (active); in [2] it was 75.1%; in assay [3], 21%; in assay [4] it was -7.84% (active); in assay [5], -44.7% (active); in assay [6], -6.24% (active). For the same compound, the growth in [7] was -64% (active); in assay [8] it was -16.7% (active); in assay [9] it was -80.8% (active); in assay [10], -72% (active); in assay [11] it was -5.03% (active); in [12], -51.2% (active). The growth is -78% (active) in assay [13]; -69.8% (active) in assay [14]; -5.85% (active) in assay [15]; 4.43% (active) in assay [16]; -65.5% (active) in assay [17]; -73.9% (active) in assay [18]. The growth is -45.3% (active) in assay [19] and -76.7% (active) in [20].

In the case of `COc1cc2ncn3c(=O)c4c5c(sc4nc3c2cc1OC)CCCCC5`, the growth in assay [1] was 89.3%; in [2] it was 74.5%; in [3], 90.9%; in assay [4], 91%; in assay [5], 99.5%; in assay [6] it was 81.9%. The growth in [7] was 99.9%; in [8] it was 104%; in assay [9] it was 106%; in assay [10], 98%; in assay [11] it was 111%; in [12] it was 97.3%. Besides, the growth in assay [13] is 93.7%; in assay [14] it was 91.7%; in assay [15], 105%; in [16], 93.7%; in assay [17], 105%; in assay [18] it was 100%. Further, the figures for the growth in [19] and in [20] were 105% and 106%, respectively.

For the compound `CCCC(=O)Oc1ccc(/C(=C(\C)c2ccc(Cl)cc2)c2ccc(OCCN(CC)CC)cc2)cc1`, the growth in assay [1] is -33.4% (active); in assay [2], 68.4%; in assay [3], 24.1%; in assay [4], -57.1% (active); in assay [5] it was -83.9% (active); in assay [6] it was -13.1% (active). The growth in assay [7] was -55% (active); in [8], -51% (active); in assay [9] it was -89.6% (active); in [10], -84% (active); in assay [11], -22.9% (active); in assay [12], -19.6% (active). Moreover, the growth in [13] was -77.5% (active); in assay [14], -40.9% (active); in assay [15] it was -79.5% (active); in [16] it was -9.12% (active); in assay [17] it was -75.9% (active); in assay [18] it was -77.9% (active). The growth in assay [19] was -62.2% (active); in assay [20] it was -71.8% (active).
